Among the data in PubChem BioAssay AID1211 (NMMLSC, 2008) are inhibition of ligand binding values, retold here.

The experiment has as its target Estrogen receptor (Homo sapiens) (UniProt P03372). Nature of the experiment: displacement of fluorescent estrogen from ERalpha – cell-based, Cos7 ERalpha-GFP, flow cytometry, primary screen (AID 1211).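 Also: 0% = DMSO vehicle wells and 100% = no E2-Alexa633 signal left.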 The conditions noted are these: fluorescent ligand competition, stronger effect = higher value.

Molecules are shown by their SMILES. The source made the active and inactive calls. No rule for the calls is given here.

Chain of Estrogen receptor (Homo sapiens) (P03372 whole entry, looked up): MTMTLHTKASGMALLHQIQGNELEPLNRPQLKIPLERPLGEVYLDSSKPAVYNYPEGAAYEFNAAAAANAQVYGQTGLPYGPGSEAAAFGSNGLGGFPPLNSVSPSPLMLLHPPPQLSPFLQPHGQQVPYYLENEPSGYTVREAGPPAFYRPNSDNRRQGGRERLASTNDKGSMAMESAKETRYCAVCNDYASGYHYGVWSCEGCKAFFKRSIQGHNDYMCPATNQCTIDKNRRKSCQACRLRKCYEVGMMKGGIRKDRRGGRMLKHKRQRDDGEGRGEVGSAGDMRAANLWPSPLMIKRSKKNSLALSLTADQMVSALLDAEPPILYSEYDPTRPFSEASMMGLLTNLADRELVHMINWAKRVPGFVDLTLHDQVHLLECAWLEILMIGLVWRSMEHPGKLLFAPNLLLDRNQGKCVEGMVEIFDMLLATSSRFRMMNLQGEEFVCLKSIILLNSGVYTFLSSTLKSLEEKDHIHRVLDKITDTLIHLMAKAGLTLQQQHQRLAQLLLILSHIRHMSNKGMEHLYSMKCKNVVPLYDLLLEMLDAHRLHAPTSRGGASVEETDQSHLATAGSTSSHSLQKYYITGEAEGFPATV

Regarding `CCOC(=O)c1c(/N=C/c2ccc(O)cc2O)sc2c1CCC2`, the inhibition of ligand binding is 58% (inactive) (at 10 µM) and 42% (binding inhibition, at 0.1 µM).

On to `Cc1ccc(N=Cc2ccc(O)cc2O)cc1F`, for which the inhibition of ligand binding is, setting by setting: (at 10 µM) 29% (inactive); (binding inhibition, at 0.1 µM) 2%.

For `CC(C)(C)NC(=O)c1ccc2c(c1)C1C3CCC(C3)C1C(c1ccccc1)N2` (stereo unspecified), the inhibition of ligand binding is, setting by setting: (at 10 µM) 70% (active); (binding inhibition, at 0.1 µM) 9%.

Take `Cc1cc(C)n2nc(SCc3cc(=O)oc4cc(O)ccc34)nc2n1`: the inhibition of ligand binding (at 10 µM) was 49% (inactive) and the inhibition of ligand binding (binding inhibition, at 0.1 µM) is 5%.

On to `Cc1nc2cc(-c3ccsc3-n3c(C)ccc3C)[nH]n2c(=O)c1Cl`, for which the inhibition of ligand binding reads like this: (at 10 µM) 30% (inactive); (binding inhibition, at 0.1 µM) 54%.

`CCC1=NN2C(=N)/C(=C\c3ccc(SCc4ccco4)o3)C(=O)N=C2S1`: the inhibition of ligand binding (at 10 µM) was 22% (inactive) and the inhibition of ligand binding (binding inhibition, at 0.1 µM) amounted to 10%.

Take `NC(=O)c1c(NC(=O)c2cc3ccccc3o2)sc2c1CCC2`: the inhibition of ligand binding is, setting by setting: (at 10 µM) 43% (inactive); (binding inhibition, at 0.1 µM) 5%.

As for `Cc1ccc2c(Cl)cc(Cl)c(OCC(=O)NCc3ccco3)c2n1`, the inhibition of ligand binding is, setting by setting: (at 10 µM) 21% (inactive); (binding inhibition, at 0.1 µM) 18%.

Regarding `CCCCn1c(NC(=O)CC)c(C#N)c2nc3ccccc3nc21`, the inhibition of ligand binding reads like this: (at 10 µM) 35% (inactive); (binding inhibition, at 0.1 µM) 40%.

On to `Cc1ccc(NC(=O)CSc2nc3ccccc3c3nc4ccccc4n23)cc1`, for which the inhibition of ligand binding is, setting by setting: (at 10 µM) 60% (inactive); (binding inhibition, at 0.1 µM) 27%.

For `Nc1ccc2nc(-c3cccs3)[nH]c2c1`, the inhibition of ligand binding is 10% (inactive) (at 10 µM) and 49% (binding inhibition, at 0.1 µM).

For the compound `Cc1cc(-c2nnc3sc(-c4ccc(Cl)cc4Cl)nn23)n[nH]1`, the inhibition of ligand binding is 27% (inactive) (at 10 µM) and 53% (binding inhibition, at 0.1 µM).

As for `O=C(c1cc2ncc(Br)cn2n1)N1CCOCC1`, the inhibition of ligand binding runs as follows: (at 10 µM) 54% (inactive); (binding inhibition, at 0.1 µM) 25%.

For `O=C(Nc1nc(-c2nc3ccccc3s2)cs1)C1COc2ccccc2O1` (stereo unspecified), the inhibition of ligand binding by setting is: (at 10 µM) 33% (inactive); (binding inhibition, at 0.1 µM) 11%.

On to `CC(=O)c1sc2nc(SCC(=O)N3CCCCC3)[nH]c(=O)c2c1C`, for which the inhibition of ligand binding by setting is: (at 10 µM) 33% (inactive); (binding inhibition, at 0.1 µM) 30%.

Take `COC(=O)c1cc(-c2c(C)oc3cc(O)ccc3c2=O)c(C)o1`: the inhibition of ligand binding runs as follows: (at 10 µM) 32% (inactive); (binding inhibition, at 0.1 µM) 50%.

In the case of `Cc1ccc(C(=O)ONc2ccc(N=NC(=O)c3ccccc3O)cc2)cc1`, the inhibition of ligand binding was 39% (inactive) (at 10 µM) and 37% (binding inhibition, at 0.1 µM).

Take `CCOc1[nH]c(/N=C/c2ccco2)c(C#N)c1C#N`: the inhibition of ligand binding was 21% (inactive) (at 10 µM) and 9% (binding inhibition, at 0.1 µM).

With `O=c1cc(O)c2sc(Nc3ccc(F)cc3)nc2[nH]1`, the inhibition of ligand binding (at 10 µM) was 9% (inactive) and the inhibition of ligand binding (binding inhibition, at 0.1 µM) is 48%.

For the compound `CCOC(=O)N1CCN(S(=O)(=O)c2ccc(C(=O)Nc3nc4ccc(F)cc4s3)cc2)CC1`, the inhibition of ligand binding is, setting by setting: (at 10 µM) 34% (inactive); (binding inhibition, at 0.1 µM) 11%.

`COc1ccc(C2C=C(c3ccc(Cl)cc3)Nc3nc(NC(C)=O)nn32)cc1` (stereo unspecified): the inhibition of ligand binding is 42% (inactive) (at 10 µM) and 22% (binding inhibition, at 0.1 µM).

With `Cn1nnnc1SCC(=O)Nc1nc(-c2ccccc2)c(-c2ccccc2)o1`, the inhibition of ligand binding is 45% (inactive) (at 10 µM) and 7% (binding inhibition, at 0.1 µM).

In the case of `COC(=O)c1ccc(-c2n[nH]c(=O)c3ccccc23)cc1`, the inhibition of ligand binding runs as follows: (at 10 µM) 0% (inactive); (binding inhibition, at 0.1 µM) 16%.

In the case of `COc1ccc(NC(=O)c2ccco2)cc1N`, the inhibition of ligand binding by setting is: (at 10 µM) 2% (inactive); (binding inhibition, at 0.1 µM) 3%.

On to `COc1ccc(-c2nc3ccc([N+](=O)[O-])cc3o2)cc1`, for which the inhibition of ligand binding (at 10 µM) is 28% (inactive) and the inhibition of ligand binding (binding inhibition, at 0.1 µM) amounted to 52%.

Turning to `NS(=O)(=O)c1ccc2c(c1)C1C=CCC1C(C1CC=CCC1)N2` (stereo unspecified), the inhibition of ligand binding (at 10 µM) is 69% (active) and the inhibition of ligand binding (binding inhibition, at 0.1 µM) was found to be 17%.

Consider `Cc1nn(-c2ccccc2)c(Cl)c1/C=N/Nc1ccc(S(=O)(=O)Nc2ccccc2C(=O)O)cc1[N+](=O)[O-]`, for which the inhibition of ligand binding is, setting by setting: (at 10 µM) 38% (inactive); (binding inhibition, at 0.1 µM) 12%.

For the compound `C/C(=N\Nc1ccc([N+](=O)[O-])cc1)c1cccc(N)c1`, the inhibition of ligand binding is, setting by setting: (at 10 µM) 4% (inactive); (binding inhibition, at 0.1 µM) 35%.

`CCN(c1ccccc1)S(=O)(=O)c1cc(C(=O)O)ccc1C`: the inhibition of ligand binding was 7% (inactive) (at 10 µM) and 20% (binding inhibition, at 0.1 µM).

With `Oc1ccc(-c2nnc(-c3ccccc3)c(-c3ccccc3)n2)cc1`, the inhibition of ligand binding is 47% (inactive) (at 10 µM) and 51% (binding inhibition, at 0.1 µM).

`CC(=O)c1cccc(NC(=O)Cc2cccs2)c1`: the inhibition of ligand binding by setting is: (at 10 µM) 3% (inactive); (binding inhibition, at 0.1 µM) 40%.

In the case of `Oc1c(C=Nc2cccc3cccnc23)sc2ccccc12`, the inhibition of ligand binding runs as follows: (at 10 µM) 40% (inactive); (binding inhibition, at 0.1 µM) 21%.

Regarding `COc1ccc(C(Nc2ccccn2)c2oc(CO)cc(=O)c2O)cc1` (stereo unspecified), the inhibition of ligand binding (at 10 µM) was 32% (inactive) and the inhibition of ligand binding (binding inhibition, at 0.1 µM) was 22%.
